NPC1 prom act – qHTS Assay for NPC1 Promoter Activators; 320,000 compounds, 2.4% hits; Potency, µM (top dose mostly 9.22 µM), inactives show at the top dose activation, hits mostly activators; Huh7 NPC1 promoter luciferase reporter, 24 h; note: % of control where 0% means no effect; nearly all actives have a fitted effect of over 60% in size
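In 1536-well qHTS, Huh7 cells harboring an NPC1 promoter–luciferase construct received compound for 24 h; activation was quantified by luminescence following luciferase reagent addition.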
ELG1 genotox – qHTS screen for small molecules that induce genotoxicity in human embryonic kidney (HEK293T) cells expressing luciferase-tagged ELG1 | 330,000 compounds, 1.3% hits | Potency, µM (series often up to 46 µM), for the others: at the highest dose activity change, positive = activation, most hits filed as activators | HEK293T ELG1-luciferase reporter, luminescence, 16 h; note: % of control where 0% means no effect; nearly all actives have a fitted effect of over 60% in size
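ELG1-luciferase HEK293T cells, 2,000/well; compound pinned in; 16 hr, 37 °C, 5% CO2; ONE-Glo, 30 min RT; luminescence on CCD imager.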
SMN2 splice enh – qHTS Assay for Enhancers of SMN2 Splice Variant Expression; HEK293 SMN2-luciferase splicing reporter, luminescence, 30-36 h; Potency, µM (top dose mostly 46.1 µM), inactives show at the top dose activity change, positive = activation, usual class: activators; 210,000 compounds, 2.8% hits; note: % of control where 0% means no effect; nearly all actives have a fitted effect of over 55% in size
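qHTS luciferase splicing reporter: luminescence rises when SMN2 exon 7 is included in transfected HEK293 cells. Compound exposure lasted 30-36 h at 37C, with 4.5 mM final sodium butyrate as control, followed by a ONE-Glo read.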
FLuc modulator – qHTS profiling assay for firefly luciferase inhibitor/activator using purifed enzyme and Km concentrations of substrates (counterscreen for miR-21 project); Potency, µM (doses to about 57.5 µM), for inactives: at the highest dose activity change, negative = inhibition, most hits filed as inhibitors; purified FLuc, Km substrates, luminescence inhibition; Luciferin 4-monooxygenase (Photinus pyralis), P08659; 360,000 compounds, 6.9% hits;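 note: plate controls were vehicle for no effect and reference inhibitor for full effect; nearly all actives have a fitted effect of over 55% in size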
Target sequence (P08659 whole entry, looked up): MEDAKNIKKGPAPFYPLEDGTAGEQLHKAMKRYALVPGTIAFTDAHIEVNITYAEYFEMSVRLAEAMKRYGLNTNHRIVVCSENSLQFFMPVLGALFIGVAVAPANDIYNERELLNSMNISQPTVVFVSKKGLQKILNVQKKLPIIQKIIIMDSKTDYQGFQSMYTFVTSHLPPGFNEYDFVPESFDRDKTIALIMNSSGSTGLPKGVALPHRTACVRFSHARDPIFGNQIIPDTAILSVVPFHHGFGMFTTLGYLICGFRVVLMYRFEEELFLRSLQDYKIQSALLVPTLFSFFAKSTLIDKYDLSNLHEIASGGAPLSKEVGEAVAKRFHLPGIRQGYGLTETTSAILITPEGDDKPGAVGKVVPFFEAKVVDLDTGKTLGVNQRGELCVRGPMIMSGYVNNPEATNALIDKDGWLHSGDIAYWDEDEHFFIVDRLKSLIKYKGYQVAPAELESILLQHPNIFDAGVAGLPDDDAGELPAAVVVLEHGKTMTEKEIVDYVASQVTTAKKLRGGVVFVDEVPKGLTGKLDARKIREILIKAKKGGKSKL
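Biochemical qHTS of compounds, final roughly 60 µM downward over six points, against 10 nM purified firefly luciferase using Km concentrations of substrates (10 uM D-luciferin, 10 uM ATP) in Tris acetate pH 7.5 buffer; luminescence output.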
Rab9 promoter act – qHTS Assay for Rab9 Promoter Activators; 320,000 compounds, 2.8% hits; Huh7 Rab9 promoter-luciferase reporter, luminescence, 24 h; Potency, µM (titrated, usually from 9.22 µM), for inactives: top-dose activation, negative = inhibition, most hits filed as activators; AID 485297, 2010; note: % of control where 0% means no effect; nearly all actives have a fitted effect of over 60% in size
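Huh7 cells stably carrying a Rab9 promoter-luciferase reporter, 1500 cells per well in OP-MEM I with 10% FBS, treated with compound 24 hours at 37C. Luciferase activity read by luminescence after 10 minutes with Amplite reagent.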
ELG1 repair inh – qHTS screen for small molecules that inhibit ELG1-dependent DNA repair in human embryonic kidney (HEK293T) cells expressing luciferase-tagged ELG1. HEK293T ELG1-luciferase reporter, luminescence, 16 h; DNA damage induced by 5-fluorouridine. Potency, µM (series often up to 46.1 µM), inactives show top-dose activity change, negative = inhibition, hits mostly inhibitors. 330,000 compounds, 2.3% hits; note: % is set by controls: 0 for no effect and ±100 for the full control effect; nearly all actives have a fitted effect of over 55% in size
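Cells (2,000 per well) received 5-fluorouridine plus test compound or DMSO and were incubated 16 hr at 37 °C, 5% CO2. Luciferase activity was read by luminescence 30 min after ONE-Glo addition; signal suppression marked inhibition of damage-induced ELG1 function.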
* = called active by the depositor; ? = inconclusive; / = not tested or not shown; [ ] = another dose, or the depositor's remark. In the library only some 9.2% were active in any assay of this set; here they are far more common. Calls come from the whole dose curve; as a rule, active = well fitted curve in the direction sought with a large enough effect; inconclusive = small, poorly fitted or top-dose-only effect, or another doubt; inactive = no such curve, though single readings can be large; an effect the other way counts as inactive or inconclusive. Potency is the fitted concentration of half-maximal effect.

SMILES	NPC1 prom act	ELG1 genotox	SMN2 splice enh	FLuc modulator	Rab9 promoter act	ELG1 repair inh
O=C(COc1cc(Cl)ccc1Cl)Nc1ccc2c(c1)CCC2	16%	8%	13%	3%	17%	23%
Cc1ccc(C(=O)Nc2cccc(Oc3ccccc3)c2)o1	29%	?	13%	19µM*	?	?
O=C(CNS(=O)(=O)c1ccccc1)NCc1cccnc1	0%	1%	/	-2%	-6%	8%
Cc1ccc(Nc2c(-c3ccccn3)nc3ccc(Br)cn23)cc1	/	/	5%	0%	/	/
COc1ccc(N(CC(=O)Nc2ccc3c(c2)OCO3)S(=O)(=O)c2ccc(C)cc2)cc1OC	1%	-2%	/	1%	-13%	26µM*
c1ccc(Nc2nc(CSc3ncn[nH]3)cs2)cc1	?	11%	-28%	15µM*	?	?
COc1ccccc1N1CCN(CCCNC(=O)Cn2ncc3c([nH]c4ccccc43)c2=O)CC1	-3%	-5%	/	3%	-10%	14%
Cc1oc2ccc(OCC(N)=O)cc2c1C(=O)OC(C)C	-4%	-2%	-27%	3%	2%	?
CCC(=O)Nc1cccc(NC(=S)NC(=O)c2cccs2)c1	?	?	28µM*	6µM*	?	?
CCOC(=O)C1CCCN(C(=O)c2cc(Nc3ccc(OC)cc3)nc3ccccc23)C1 (configuration not stated)	/	/	-5%	15µM*	/	/
Cc1nn(-c2nc(-c3ccc(F)cc3)cc(C(F)(F)F)n2)c(C)c1Cl	/	/	-24%	-2%	/	/
CCOC(=O)c1c(C)[nH]c(C(=O)CN2C(=O)NC(CC)(c3ccccc3)C2=O)c1C (configuration not stated)	5%	-2%	-7%	-12%	1%	16µM*
O=C1c2ccccc2C(=O)N1CCc1c[nH]c2ccccc12	?	?	/	6.7µM*	3.5µM*	?
CCCOc1ccc(CNC(=O)Cc2cccs2)cc1	?	?	/	19µM*	?	?
Cc1cc(C)cc(NC(=O)N2CCN(C/C=C/c3ccccc3)CC2)c1	1%	-2%	-4%	-2%	-5%	-3%
CCC(=O)N1CCCN(S(=O)(=O)c2ccc(C)cc2)C1c1ccc(OC)cc1 (configuration not stated)	2%	-5%	/	0%	-1%	5%
COc1ccc(Cn2c(-c3ccc(OC)cc3)nc3ccccc32)cc1	-2%	-4%	-38%	?	-2%	?
COc1ccc(F)cc1S(=O)(=O)NCCc1sc2nc(-c3ccc(F)cc3)nn2c1C	/	/	/	-11%	/	/
CN(C)c1ccc(C(=O)c2ccc(N(C)C)c3ccccc23)cc1	-7%	?	?	15µM*	-19%	?
COc1cc2cnc(-c3ccccc3)c(-c3cc(OC)c(OC)c(OC)c3)c2cc1OC	-8%	-2%	/	5%	-11%	9.2µM*
CCN1C(=O)[C@H]2[C@H]3CN=C(SCc4ccccc4)N3[C@@](CC)(C(=O)OC)[C@H]2C1=O	/	6%	/	/	/	1%
CC(=O)Nc1nonc1-c1nnc(SCc2ccc(Cl)cc2)n1C	/	/	/	-3%	/	/
CCC1CCCCN1C(=O)COC(=O)c1cccs1 (configuration not stated)	/	3%	/	/	/	29%
CCN(CC)c1ccc(/C=N/NC(=O)OC)c(O)c1	20%	16%	-12%	11µM*	28%	?
COc1ccc([N+](=O)[O-])cc1/C=N/NC(=O)c1nonc1N	-6%	-2%	0%	-1%	2%	4%
SMILES	NPC1 prom act	ELG1 genotox	SMN2 splice enh	FLuc modulator	Rab9 promoter act	ELG1 repair inh
O=C(Cc1cccs1)NCc1ccc(Cl)cc1Cl	3.2µM*	?	/	15µM*	2.8µM*	?
COCCCNC(=O)Cn1c(=O)nc(-c2ccccc2)c2ccccc21	/	/	/	-1%	/	/
CC(C)c1ccc2nc(N)sc2c1	1.6µM*	-8%	13µM*	6.7µM*	2µM*	?
O=C(Nc1cccnc1Cl)c1noc2c1CCc1ccccc1-2	2.5µM*	27%	/	?	3.2µM*	?
O=C(Nc1ccccc1)C1CC(=O)N(Cc2ccccc2)C1 (configuration not stated)	0%	5%	/	-2%	5%	17%
CN(C)C(=O)c1cc(C(=O)c2ccc(F)cc2C(F)(F)F)c[nH]1	-11%	-12%	/	0%	0%[1.84 µM]	8.2µM*
Cc1ccc(-n2ncc3c(N4CCCCCC4)ncnc32)cc1C	/	/	/	0.27µM*	/	/
Cc1ccc(S(=O)(=O)Nc2ccc3c(c2)nc(C)n3C)cc1	3%	-4%	/	2%	-7%	?
O=C(Oc1ccccc1C(=O)Nc1ccccc1)c1ccc(Br)c([N+](=O)[O-])c1	1%	13%	-6%	15µM*	15%	?
CCOC(=O)CN(C(=O)CSc1nnc2c(n1)[nH]c1c(C)cc(C)cc12)c1ccccc1	-2%	-13%	-5%	1%	-1%	16µM*
O=C(NN1C(=O)C2CC=C(Cl)CC2C1=O)c1ccncc1 (configuration not stated)	-3%	1%	/	-1%	0%	9%
O=C(NNc1nc(-c2ccc(Br)cc2)cs1)c1ccco1	15%	?	-27%	8.5µM*	?	?
CC(=O)Oc1ccc(N(C(C)=O)S(=O)(=O)c2ccc(C)cc2C)c2ccccc12	-1%	-11%	/	-2%	10%	?
CCOC(=O)Cc1csc(NC(=O)COc2ccc(C)c(C)c2)n1	16%	?	/	?	30%	?
Oc1ccccc1-c1cc(C(F)(F)F)[nH]n1	-4%	-6%	/	-10%	1%	-21%
CC(=O)c1cccc(NC(=O)C2CCN(S(=O)(=O)c3cccs3)CC2)c1	0%	-6%	-3%	5%	-5%	?
O=C(CNC(=O)c1cccs1)Nc1cccc(S(=O)(=O)N2CCOCC2)c1	1%	0%	/	-6%	1%	4%
COc1ccc(NC(=O)CSc2ncc(-c3ccc(Cl)cc3)[nH]2)cc1OC	/	/	-19%	-28%	/	/
CN1C(=O)Cc2cc(S(=O)(=O)NCc3ccc(Cl)cc3)ccc21	/	/	/	2%	/	/

Source: PubChem (National Center for Advancing Translational Sciences (NCATS))
